These results are taken from PubChem BioAssay (NCI).

Structures are written as SMILES. Several values for one entry are separate records, joined by “and”; a condition that tells them apart may be missing. Equal entries are not always repeated. About 79,000 compounds went through this panel and 15% of them were active in at least one assay; those are over-represented in the sample as a whole. More than one record can exist for a structure, and the calls need not agree. Activity calls are given as the source filed them. No stated cut-off is given here; in the data, active means growth inhibition above about 70%; inactive means the rest.

The nature of experiment [1]: NCI Yeast Anticancer Drug Screen. Data for the rad50 strain (AID 155).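 Further: 0% = growth of vehicle-only cultures of the same strain.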 The settings on record: S. cerevisiae rad50 strain growth inhibition, stronger effect = higher value. The method, boiled down:
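Growth of the mutant yeast was measured after compound exposure and referenced to vehicle-treated cultures.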

Experiment [2] can be described thus: NCI Yeast Anticancer Drug Screen. Data for the mec2-1 strain (AID 157). The settings on record: S. cerevisiae mec2-1 strain, stronger effect = higher value. Put shortly: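 Mutant yeast (mec2-1) grown with compound; growth inhibition relative to vehicle control reported.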
The nature of experiment [3]: NCI Yeast Anticancer Drug Screen. Data for the sgs1 mgt1 strain (AID 161).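 Further: 0% = growth of cultures given vehicle only.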 The note with it: S. cerevisiae sgs1 mgt1 strain, stronger effect = higher value. Put shortly: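 Compounds are added to genetically altered yeast, and growth is compared with cultures given vehicle alone to give percent inhibition.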
Experiment [4] in a line: NCI Yeast Anticancer Drug Screen. Data for the cln2 rad14 strain (AID 165).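 Further: 0% = growth equal to vehicle treated cultures.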 The note with it: S. cerevisiae cln2 rad14 strain, stronger effect = higher value. Put shortly:
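Readout is yeast growth inhibition versus vehicle-treated controls, using a strain with cln2 and rad14 alterations exposed to compound.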

Experiment [5] is described as follows: NCI Yeast Anticancer Drug Screen. Data for the bub3 strain (AID 167). The note with it: S. cerevisiae bub3 mutant strain, stronger effect = higher value. Put shortly:
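Whole-cell yeast assay. The mutant strain was incubated with compounds, and growth inhibition was determined by comparison with vehicle-treated cells.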

A short description of experiment [6]: NCI Yeast Anticancer Drug Screen. Data for the mlh1 rad18 strain (AID 175). The settings on record: S. cerevisiae mlh1 rad18 strain growth inhibition, stronger effect = higher value. The method, boiled down:
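Genetically defined yeast (DNA repair-deficient) exposed to compounds; growth inhibition determined relative to vehicle.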

[7] abbreviates: at 5.0 µM (retest, dose inferred, filed as 0.5).
[8] abbreviates: at 50.0 µM (retest, dose inferred, filed as 5.0).

As for `COc1ccc(C2c3cc4c(cc3OC(NNC(N)=O)C2C)OCO4)cc1` (stereo unspecified), the growth inhibition in experiment [1] (setting [7]) is -1% (inactive); in experiment [1] (setting [8]) it was 96% (active); in experiment [1] (at 50.0 µM), 84.5% (active); in experiment [2] (setting [7]), -36% (inactive); in experiment [2] (setting [8]), 96% (active); in experiment [2] (at 50.0 µM) it was 80.4% (active). In addition, the growth inhibition in experiment [3] (setting [7]) was -38% (inactive); in experiment [3] (setting [8]), 96% (active); in experiment [3] (at 50.0 µM), 87.8% (active); in experiment [4] (setting [7]) it was -4% (inactive); in experiment [4] (setting [8]), 95% (active); in experiment [4] (at 50.0 µM), 76% (active). The growth inhibition in experiment [5] (setting [7]) was -34% (inactive); in experiment [5] (setting [8]), 99% (active); in experiment [5] (at 50.0 µM), 85.8% (active); in experiment [6] (setting [7]) it was 6% (inactive); in experiment [6] (setting [8]), 97% (active); in experiment [6] (at 50.0 µM) it was 85.8% (active).

Regarding `CSc1ccc(N2C(=O)CSC2=S)cc1Cl`, the growth inhibition in experiment [1] (setting [7]) is 27% (inactive); in experiment [1] (setting [8]) it was 74% (active); in experiment [1] (at 50.0 µM) it was 97.5% (active); in experiment [2] (setting [7]), 27% (inactive); in experiment [2] (setting [8]), 40% (inactive); in experiment [2] (at 50.0 µM) it was 94.3% (active). Also, the growth inhibition in experiment [3] (setting [7]) is 16% (inactive); in experiment [3] (setting [8]), 79% (active); in experiment [3] (at 50.0 µM) it was 95.2% (active); in experiment [4] (setting [7]) it was -1% (inactive); in experiment [4] (setting [8]) it was -4% (inactive); in experiment [4] (at 50.0 µM) it was 29.1% (inactive). Moreover, the growth inhibition in experiment [5] (setting [7]) was 37% (inactive); in experiment [5] (setting [8]) it was 82% (active); in experiment [5] (at 50.0 µM), 92.4% (active); in experiment [6] (setting [7]) it was 31% (inactive); in experiment [6] (setting [8]) it was 94% (active); in experiment [6] (at 50.0 µM), 97% (active).

Consider `CCOC(=O)[C@H]1Nc2ccc([N+](=O)[O-])cc2C2c3ccccc3CC21` (stereo partly specified), for which the growth inhibition in experiment [1] (setting [7]) was 32% (inactive); in experiment [1] (setting [8]), 91% (active); in experiment [1] (at 50.0 µM) it was 80.3% (active); in experiment [2] (setting [7]) it was -11% (inactive); in experiment [2] (setting [8]), 48% (inactive); in experiment [2] (at 50.0 µM) it was 87.8% (active). Also, the growth inhibition in experiment [3] (setting [7]) is 24% (inactive); in experiment [3] (setting [8]), 93% (active); in experiment [3] (at 50.0 µM), 91.2% (active); in experiment [4] (setting [7]), 8% (inactive); in experiment [4] (setting [8]), 91% (active); in experiment [4] (at 50.0 µM), 86.3% (active). The growth inhibition in experiment [5] (setting [7]) is 6% (inactive); in experiment [5] (setting [8]) it was 89% (active); in experiment [5] (at 50.0 µM), 88.2% (active); in experiment [6] (setting [7]), 17% (inactive); in experiment [6] (setting [8]) it was 90% (active); in experiment [6] (at 50.0 µM), 84% (active).

As to `Oc1ccc(N=Nc2ccccn2)c(O)c1`, the growth inhibition was -174% (inactive) and 98% (active) in experiment [1] (setting [7]); 94% (active) and 98% (active) in experiment [1] (setting [8]); 98.5% (active) and 88.8% (active) in experiment [1] (at 50.0 µM); -53% (inactive) and 99% (active) in experiment [2] (setting [7]); 97% (active) and 99% (active) in experiment [2] (setting [8]); 98.5% (active) and 90.5% (active) in experiment [2] (at 50.0 µM). For the same compound, the growth inhibition in experiment [3] (setting [7]) is -67% (inactive) and 19% (inactive); in experiment [3] (setting [8]), 94% (active) and 97% (active); in experiment [3] (at 50.0 µM), 98.2% (active) and 91.2% (active); in experiment [4] (setting [7]) it was -66% (inactive) and 42% (inactive); in experiment [4] (setting [8]), 94% (active) and 98% (active); in experiment [4] (at 50.0 µM), 96% (active) and 86.2% (active). Also, the growth inhibition was -67% (inactive) and 42% (inactive) in experiment [5] (setting [7]); 96% (active) in experiment [5] (setting [8]); 97.5% (active) and 89.8% (active) in experiment [5] (at 50.0 µM); -127% (inactive) and 100% (active) in experiment [6] (setting [7]); 95% (active) and 99% (active) in experiment [6] (setting [8]); 98.4% (active) and 89% (active) in experiment [6] (at 50.0 µM).

As to `NNC(=O)c1ccc(NC(=O)CSc2nc3ccccc3s2)cc1`, the growth inhibition was -4% (inactive) in experiment [1] (setting [7]); 35% (inactive) in experiment [1] (setting [8]); 92.7% (active) in experiment [1] (at 50.0 µM); 6% (inactive) in experiment [2] (setting [7]); 28% (inactive) in experiment [2] (setting [8]); 79% (active) in experiment [2] (at 50.0 µM). In addition, the growth inhibition in experiment [3] (setting [7]) is 9% (inactive); in experiment [3] (setting [8]), 59% (inactive); in experiment [3] (at 50.0 µM), 96.2% (active); in experiment [4] (setting [7]), 0% (inactive); in experiment [4] (setting [8]), 48% (inactive); in experiment [4] (at 50.0 µM) it was 31.2% (inactive). Further, the growth inhibition in experiment [5] (setting [7]) was 52% (inactive); in experiment [5] (setting [8]), 82% (active); in experiment [5] (at 50.0 µM), 97.8% (active); in experiment [6] (setting [7]), 86% (active); in experiment [6] (setting [8]) it was 82% (active); in experiment [6] (at 50.0 µM), 98.6% (active).

For `O=C(CCC(=O)OCCOc1ccccc1)OCCOc1ccccc1`, the growth inhibition in experiment [1] (setting [7]) was 10% (inactive); in experiment [1] (setting [8]), -1% (inactive); in experiment [1] (at 50.0 µM) it was -3.5% (inactive); in experiment [2] (setting [7]), -16% (inactive); in experiment [2] (setting [8]) it was -13% (inactive); in experiment [2] (at 50.0 µM) it was -4.7% (inactive). The growth inhibition in experiment [3] (setting [7]) is 17% (inactive); in experiment [3] (setting [8]) it was 3% (inactive); in experiment [3] (at 50.0 µM) it was -6.4% (inactive); in experiment [4] (setting [7]) it was 7% (inactive); in experiment [4] (setting [8]), 20% (inactive); in experiment [4] (at 50.0 µM) it was 21.6% (inactive). Further, the growth inhibition in experiment [5] (setting [7]) was 1% (inactive); in experiment [5] (setting [8]), 7% (inactive); in experiment [5] (at 50.0 µM), -4% (inactive); in experiment [6] (setting [7]) it was 6% (inactive); in experiment [6] (setting [8]), 30% (inactive); in experiment [6] (at 50.0 µM), -1.75% (inactive).

In the case of `O=C1/C(=C/c2ccc(Cl)cc2)Sc2scc(-c3cccc([N+](=O)[O-])c3)[n+]21`, the growth inhibition is 26% (inactive) in experiment [1] (setting [7]); 99% (active) in experiment [1] (setting [8]); 89.5% (active) in experiment [1] (at 50.0 µM); 36% (inactive) in experiment [2] (setting [7]); 100% (active) in experiment [2] (setting [8]); 90.4% (active) in experiment [2] (at 50.0 µM). Further, the growth inhibition in experiment [3] (setting [7]) was 84% (active); in experiment [3] (setting [8]), 99% (active); in experiment [3] (at 50.0 µM), 91.9% (active); in experiment [4] (setting [7]) it was 44% (inactive); in experiment [4] (setting [8]) it was 98% (active); in experiment [4] (at 50.0 µM), 90.5% (active). In addition, the growth inhibition was 98% (active) in experiment [5] (setting [7]); 99% (active) in experiment [5] (setting [8]); 89.8% (active) in experiment [5] (at 50.0 µM); 35% (inactive) in experiment [6] (setting [7]); 100% (active) in experiment [6] (setting [8]); 91.8% (active) in experiment [6] (at 50.0 µM).
